Experimental data reported in the supplement of paper PMC12669032.
A number with no mark means an inactive call.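 Rule for the calls: active = AUC reduced over 20% with Padj below 0.05 in at least 2 of 3 replicates; inactive = otherwise.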

Legend:
Roseburia intestinalis = assay: growth AUC relative to DMSO control (median of replicates) (fraction); higher = more growth (less inhibition), active = hit call of the paper; settings: 20 µM; 24 h
In short: (§1)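 In round-bottom 96-well plates sealed with pierced gas-permeable seals, gut bacterial monocultures in mGAM were grown anaerobically at 37 °C from OD600 0.05 with 20 µM compound (1% DMSO). OD600 readings were taken hourly for 24 h, and the minimum OD was set to 0. Area under the growth curve was then normalised to the plate median of solvent-only wells, or to row and column medians on the industrial chemical plate. The value given is the median of three biological replicates grown on separate days.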

Streptococcus salivarius = assay: as above; settings: 20 µM; 24 h
In short: as §1

Structure (SMILES)	growth AUC (Roseburia intestinalis)	growth AUC (Streptococcus salivarius)
COP(=S)(OC)Oc1ccc(C#N)cc1	1.06	0.959
CCCCCCCCCc1ccc(O)cc1	0.897	0.927
Cn1cc(-c2ccccc2)c(=O)c(-c2cccc(C(F)(F)F)c2)c1	1.04	0.986
CCOP(=O)(SC(C)CC)N1CCSC1=O (stereo not drawn)	1.03	1.02
COP(=O)(OC)Oc1ccc(S(C)(=O)=O)c(C)c1	1.02	1.01
CON(C)C(=O)Nc1ccc(Cl)cc1	1.02	1.04
COP(=S)(OC)Oc1ccc(S(C)=O)c(C)c1 (stereo not drawn)	1.07	0.988
CC1(C)C(C=C(Cl)Cl)C1C(=O)OC(C#N)c1cccc(Oc2ccccc2)c1 (mixture of isomers)	0.945	0.936
Clc1ccc(Cl)c(Cl)c1	0.989	1.01
CCOCn1c(-c2ccc(Cl)cc2)c(C#N)c(Br)c1C(F)(F)F	0.983	0.944
CCOP(=S)(OCC)Oc1cc(-c2ccccc2)on1	0.993	0.995
CNC(=O)O/N=C/C(C)(C)SC	1.03	1.06
CCSC(=O)N(CC)C1CCCCC1	1.07	0.948
C[C@@H](Oc1ccc(Cl)cc1Cl)C(=O)O	0.927	0.919
Cl.NC1=NCCN1Cc1ccc(Cl)nc1	0.963	1.01
CCCN(CCC)C(=O)SCc1ccccc1	0.984	1
COc1ccccc1N	1.03	0.998
COC(=O)c1ccccc1S(=O)(=O)NC(=O)Nc1nc(C)nc(OC)n1	0.978	0.935
O=[N+]([O-])c1ccc2ccc3cccc4ccc1c2c34	1.28	1.06
c1ccc2c(c1)cc1ccc3cccc4ccc2c1c34	1.13	1.06
Cc1cc(C)nc(Nc2ccccc2)n1	0.999	0.995
Cc1cnc2c(C(=O)O)c(Cl)ccc2c1	0.937	0.969
COP(=O)(NC(C)=O)SC (stereo not drawn)	1.01	1.01
Oc1ccc(Cl)c(Cl)c1Cl	1.05	0.96
COP(N)(=O)SC (stereo not drawn)	1	0.996

Structure (SMILES)	growth AUC (Roseburia intestinalis)	growth AUC (Streptococcus salivarius)
OC(Cc1ccccc1Cl)(Cn1[nH]cnc1=S)C1(Cl)CC1 (stereo not drawn)	0.978	0.959
CCOc1cc(Oc2ccc(C(F)(F)F)cc2Cl)ccc1[N+](=O)[O-]	0.884	0.976
CCOC(=O)C(C)OC(=O)c1cc(Oc2ccc(C(F)(F)F)cc2Cl)ccc1[N+](=O)[O-] (stereo not drawn)	0.78 (active)	0.903
CCC(C)(C)C(=O)OC1=C(c2ccc(Cl)cc2Cl)C(=O)OC12CCCCC2	1.02	1.03
O=C(Nc1ccc(F)cc1F)c1cccnc1Oc1cccc(C(F)(F)F)c1	0.933	0.958
Nc1cc(Cl)cc(Cl)c1	1.07	1.01
COCCN(C(=O)CCl)c1c(C)cccc1C	0.96	0.957
CCOP(=S)(OCC)Oc1ccc(=O)n(-c2ccccc2)n1	0.988	0.983
COP(=O)(OC)OC1=C(Cl)C2C=CCC12 (stereo not drawn)	1.04	1.03
CCOP(=O)(OCC)Oc1ccc(S(C)(=O)=O)cc1	0.974	1.02
CCNc1nc(Cl)nc(NC(C)(C)C#N)n1	1.03	0.976
Nc1nc(N)nc(NC2CC2)n1	0.97	0.981
CCc1cc(C)cc(CC)c1-c1c(OC(=O)C(C)(C)C)n2n(c1=O)CCOCC2	0.981	1.02
CCC(C)(c1ccc(O)cc1)c1ccc(O)cc1	0.947	0.96
COc1cnc(OC)n2nc(NS(=O)(=O)c3c(OCC(F)F)cccc3C(F)(F)F)nc12	1.01	0.959
C[N+]1(C)CCCCC1.[Cl-]	0.975	0.99
CN(C)NC(=O)CCC(=O)O	0.953	0.951
Oc1ccc(-c2ccccc2)cc1	0.947	0.968
O=[N+]([O-])c1ccc(Oc2ccc(C(F)(F)F)cc2[N+](=O)[O-])cc1	0.928	0.985
CCc1cccc(C)c1N(C(=O)CCl)[C@@H](C)COC	1.03	1.02
CCCCc1c(C)nc(N(C)C)[nH]c1=O	0.959	1.02
O=C(NC(=O)c1c(F)cccc1F)Nc1cc(Cl)c(Oc2ncc(C(F)(F)F)cc2Cl)c(Cl)c1	1.11	0.98
CC1CCCCC1NC(=O)Nc1ccccc1 (mixture of isomers)	0.985	1.02
CC(C)(C)C(O)C(Oc1ccc(Cl)cc1)n1cncn1 (stereo not drawn)	1.03	1.03
Nc1cccc(Cl)c1Cl	1.02	1.01

Structure (SMILES)	growth AUC (Roseburia intestinalis)	growth AUC (Streptococcus salivarius)
CC[C@H]1CCCC(O[C@H]2CC[C@H](N(C)C)[C@@H](C)O2)[C@@H](C)C(=O)C2=C[C@@H]3[C@@H](C=C(C)[C@@H]4C[C@@H](O[C@@H]5O[C@@H](C)[C@H](OC)[C@@H](OC)[C@H]5OC)C[C@@H]34)[C@@H]2CC(=O)O1.CC[C@H]1CCCC(O[C@H]2CC[C@H](N(C)C)[C@@H](C)O2)[C@@H](C)C(=O)C2=C[C@@H]3[C@@H](C=C[C@@H]4C[C@@H](O[C@@H]5O[C@@H](C)[C@H](OC)[C@@H](OC)[C@H]5OC)C[C@@H]34)[C@@H]2CC(=O)O1 (stereo partly drawn)	1.03	0.972
CNC(=O)CSP(=O)(OC)OC	1.02	1.01
CCCN(CCCl)c1c([N+](=O)[O-])cc(C(F)(F)F)cc1[N+](=O)[O-]	0.989	0.928
CC1(C)C(C=C(Cl)Cl)C1C(=O)OCc1cccc(Oc2ccccc2)c1 (mixture of isomers)	0.921	0.979
CC(C)OC(=O)C(O)(c1ccc(Br)cc1)c1ccc(Br)cc1	1	0.962
COC(=O)NC(=S)Nc1ccccc1NC(=S)NC(=O)OC	0.979	0.98
BrCCBr	1.06	1.01
CCS(=O)(=O)Cc1ccccc1OC(=O)NC	0.964	0.927
Clc1cc(Cl)nc(-c2ccccc2)n1	0.956	0.99
C=C(C)CN(CC)c1c([N+](=O)[O-])cc(C(F)(F)F)cc1[N+](=O)[O-]	1.01	0.989
CCOP(=O)(OCC)O/C(=C/Br)c1ccc(Cl)cc1Cl	0.995	0.975
CCCOCC(=Nc1ccc(Cl)cc1C(F)(F)F)n1ccnc1	0.805	0.982
CCS(=O)(=O)Oc1ccc2c(c1)C(C)(C)CO2	1.04	1.03
CCC(C)(CC)c1cc(NC(=O)c2c(OC)cccc2OC)on1	0.963	0.979
C[C@@H]1C[C@@H]([C@H](O)CC2CC(=O)NC(=O)C2)C(=O)[C@@H](C)C1	0.987	1.03
CC(C)(O)C(Cl)(Cl)Cl.CC(C)(O)C(Cl)(Cl)Cl.O	1.01	1.05
CCCN(CCC)N=O	0.988	0.967
CC(C)(COCc1cccc(Oc2ccccc2)c1)c1ccc(OC(F)(F)Br)cc1	1.05	0.966
COc1ccc(/C(=C/C(=O)N2CCOCC2)c2ccc(F)cc2)cc1OC	0.975	1.04
Clc1ccc(C(c2ccc(Cl)cc2)C(Cl)(Cl)Cl)cc1	0.941	0.897
COC(=O)NCc1cc(/C(C)=N/OCc2cccc(C)n2)ccc1Cl	0.957	1.01
CC(C)C(C(=O)OC(C#N)c1cccc(Oc2ccccc2)c1)c1ccc(Cl)cc1 (stereo not drawn)	0.929	0.988
CC1(C)[C@H](/C=C(\Cl)C(F)(F)F)[C@@H]1C(=O)O[C@@H](C#N)c1cccc(Oc2ccccc2)c1	0.919	0.957
CCCOc1nn(C(=O)[N-]S(=O)(=O)c2ccccc2C(=O)OC)c(=O)n1C.[Na+]	0.992	0.981
